Consider eleven molecules from PubChem BioAssay (NCATS).

Assay [1] in a line: Primary qHTS for small molecule stabilizers of the endoplasmic reticulum resident proteome: Secreted ER Calcium Modulated Protein (SERCaMP) assay (AID 1508630). Summed up: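 The SH-SY5Y reporter protocol was run at 3 concentrations up to 38.3 uM (primary) or 11 concentrations (follow-up): 16 h compound, 100 nM thapsigargin for 4 h, then extracellular luciferase luminescence.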

The target in assay [2] is Cytochrome P450 2C9 (Homo sapiens) (UniProt P11712). Kind of assay: Cytochrome P450 family 2 subfamily C member 9 (CYP2C9) small molecule antagonists: luciferase biochemical (cell-free) qHTS assay (AID 1645842; active means well fitted curve in the direction sought with a large enough effect in the repeat runs; an effect the other way counts as inactive or inconclusive; further: nearly all actives have a fitted effect of over 55% in size; further: potency means the concentration at half of the fitted maximal effect). The essentials:
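P450-Glo CYP2C9 system: proluciferin substrate with enzyme in mix containing 0.4% BSA, 10 min at room temperature, then NADPH regeneration solution added and incubated 1 h at 37C. Detection reagent stopped reaction; luminescence read after 20 min as RLU.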
(Quantitative high-throughput screening tests each substance at several concentrations.)

The target in assay [3] is Cytochrome P450 2D6 (Homo sapiens) (UniProt P10635). Briefly: Cytochrome P450 family 2 subfamily D member 6 (CYP2D6) small molecule antagonists: luciferase biochemical (cell-free) qHTS assay (AID 1645840; active means well fitted curve in the direction sought with a large enough effect in the repeat runs; an effect the other way counts as inactive or inconclusive; further: potency means the concentration at half of the fitted maximal effect; nearly all actives have a fitted effect of over 55% in size). Summed up: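 P450-Glo CYP2D6 system: proluciferin substrate converted by enzyme to luciferin, read by luminescence proportional to activity. Enzyme-substrate mix with compound 10 min at room temperature, then NADPH regeneration 1 h before detection reagent.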
Cytochrome P450 2D6 (Homo sapiens), sequence (P10635 whole entry, looked up): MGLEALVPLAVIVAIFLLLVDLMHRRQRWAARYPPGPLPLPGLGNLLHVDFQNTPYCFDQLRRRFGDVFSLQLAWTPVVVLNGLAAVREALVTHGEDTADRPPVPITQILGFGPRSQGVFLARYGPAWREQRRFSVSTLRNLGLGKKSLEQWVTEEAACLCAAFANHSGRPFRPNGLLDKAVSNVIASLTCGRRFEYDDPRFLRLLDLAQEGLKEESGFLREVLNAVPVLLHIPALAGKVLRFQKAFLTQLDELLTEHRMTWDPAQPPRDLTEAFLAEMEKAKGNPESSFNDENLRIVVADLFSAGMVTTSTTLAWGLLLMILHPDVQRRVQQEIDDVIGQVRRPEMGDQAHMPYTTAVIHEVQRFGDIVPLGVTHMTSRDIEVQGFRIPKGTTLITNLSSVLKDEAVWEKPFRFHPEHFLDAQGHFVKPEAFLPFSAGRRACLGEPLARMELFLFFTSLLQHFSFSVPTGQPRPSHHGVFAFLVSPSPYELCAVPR

Records with an inconclusive call do not appear. Entries that show only a call come without a potency. Calls of active or inactive are those of the source. Unless noted, the call rests on the fitted dose curve; in most records, active means well fitted curve in the direction sought with a large enough effect; inconclusive means small, poorly fitted or top-dose-only effect, or another doubt; inactive means no such curve, though single readings can be large; an effect the other way counts as inactive or inconclusive.

Cytochrome P450 2C9 (Homo sapiens), sequence (P11712 whole entry, looked up): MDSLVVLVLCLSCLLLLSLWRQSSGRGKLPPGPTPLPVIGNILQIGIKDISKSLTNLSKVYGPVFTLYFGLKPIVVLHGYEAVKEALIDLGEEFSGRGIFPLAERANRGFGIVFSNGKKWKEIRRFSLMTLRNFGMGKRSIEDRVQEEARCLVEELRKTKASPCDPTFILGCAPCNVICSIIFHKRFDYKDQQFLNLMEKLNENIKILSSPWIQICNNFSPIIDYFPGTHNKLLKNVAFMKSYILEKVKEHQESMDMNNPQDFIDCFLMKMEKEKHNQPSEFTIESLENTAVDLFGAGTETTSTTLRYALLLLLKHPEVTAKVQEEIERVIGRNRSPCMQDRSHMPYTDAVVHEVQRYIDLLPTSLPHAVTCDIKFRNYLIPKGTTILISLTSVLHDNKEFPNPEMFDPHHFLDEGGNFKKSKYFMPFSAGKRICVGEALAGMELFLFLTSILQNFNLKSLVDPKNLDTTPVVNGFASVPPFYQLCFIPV

With `Cc1cccc(C=NNc2cc(N3CCOCC3)nc(OCCc3ccccn3)n2)c1`, in assay [1], the Potency result is “inactive”.

Take `CN1CCN(Cc2ccc(NC(=O)Nc3ccc(Oc4cc(NC(=O)C5CC5)ncn4)cc3)cc2C(F)(F)F)CC1`: the Potency result in assay [1] is “inactive”. In assay [2], the Potency is 10.7 µM (active).

With `COc1cc2c(Oc3ccc(-c4cnc(Nc5ccc(F)cc5)n(C)c4=O)cc3F)ccnc2cc1OCCCN1CCOCC1`, the Potency entry in assay [1] and in assay [2] was “inactive” each time.

For `Cc1cnc(Nc2ccc(F)cc2Cl)nc1-c1c[nH]c(C(=O)N[C@H](CO)c2cccc(Cl)c2)c1`, the Potency entry in assay [1] is “inactive”. Besides, the results for the Potency in assay [3] and in assay [2] were 8.49 µM (active) and 3.38 µM (active), respectively.

Regarding `O=C(O)CO.[NH2-].[NH2-].[Pt+2]`, the Potency result in assay [1] is “inactive”.

Turning to `Cc1cc(Nc2cc(CN3CCOCC3)c3nc(C)c(Cc4ccc(Cl)cc4F)n3n2)n[nH]1`, the Potency result in assay [1] is “inactive”. The Potency in assay [3] is 23.9 µM (active); in assay [2] it was 12 µM (active).

In the case of `Cn1cc(-c2[nH]c3cc(NC(=O)[C@H](N)C4CCCCC4)cc4c3c2C=NNC4=O)cn1`, the Potency entry in assay [1] was “inactive”. Moreover, in assay [2], the Potency was 9.52 µM (active).

Regarding `O=C(C=Cc1c(C(=O)O)[nH]c2cc(Cl)cc(Cl)c12)Nc1ccccc1`, the Potency result in assay [1] was “inactive”.

In the case of `COC(=O)[C@]12CCC(C)(C)C[C@@H]1[C@@H]1C(=O)C=C3[C@@]4(C)C=C(C#N)C(=O)C(C)(C)[C@@H]4CC[C@@]3(C)[C@]1(C)CC2`, the Potency result in assay [1] was “inactive”.

For the molecule `Cn1c2cc(S(C)=O)sc2c2cnn(Cc3cccc(N)c3)c(=O)c21` (stereo not given), in assay [1], the Potency result was “inactive”. Moreover, in assay [2], the Potency was 19 µM (active).

`CN1CCC(CNc2ccc3ncc(-c4cccc(OC(F)(F)F)c4)n3n2)CC1`: the Potency entry in assay [1] was “inactive”. Moreover, in assay [3], the Potency was 2.39 µM (active).
